24 compounds from PubChem BioAssay (EPA / NIEHS) can be followed below.

Structures are written as SMILES. Inconclusive results are not listed. Active and inactive are the calls of the source. Rule for the calls: active = hit-call score of the fitted dose curve at least 0.9, where 1 is the maximum; inconclusive = response in the unintended direction; inactive = score below 0.9.

Chain of Cytochrome P450 2C19 (Homo sapiens) (P33261 whole entry, looked up): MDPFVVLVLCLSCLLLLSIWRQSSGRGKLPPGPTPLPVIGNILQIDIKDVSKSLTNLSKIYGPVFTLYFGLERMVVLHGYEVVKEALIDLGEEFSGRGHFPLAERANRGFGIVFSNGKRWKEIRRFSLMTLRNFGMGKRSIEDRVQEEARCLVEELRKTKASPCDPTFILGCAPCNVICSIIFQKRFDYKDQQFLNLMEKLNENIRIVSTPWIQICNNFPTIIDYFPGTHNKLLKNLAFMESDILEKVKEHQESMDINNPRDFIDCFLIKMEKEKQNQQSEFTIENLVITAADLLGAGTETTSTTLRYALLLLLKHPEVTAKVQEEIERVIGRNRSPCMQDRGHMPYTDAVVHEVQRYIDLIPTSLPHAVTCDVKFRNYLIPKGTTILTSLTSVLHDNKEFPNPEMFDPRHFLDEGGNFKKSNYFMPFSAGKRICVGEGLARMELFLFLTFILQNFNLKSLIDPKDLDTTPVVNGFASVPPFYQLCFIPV

Read-out in the experiment: Cytochrome P450 2C19 (Homo sapiens) (UniProt P33261)
In words: CLD_CYP2C19_24hr: CellzDirect (CLD) Gene Expression Assay for xenobiotic metabolism (CYP2C19) at 24 hours (AID 2283687).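 Note: activity means mRNA induction above DMSO vehicle baseline.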 How it is done: CLD_24hr is a cell-based, multiplexed-readout assay that uses hepatocyte, a human liver primary cell, with measurements taken at 24 hours after chemical dosing in a 96-well plate.CLD_CYP2C19_24hr is one of 16 assay component(s) measured or calculated from the CLD_24hr assay. It is designed to make measurements of mRNA induction, a form of inducible reporter, as detected with chemiluminescence signals by Quantitative Nuclease Protection Assay (qNPA) technology.Data from the assay component CLD_CYP2C19_24hr was analyzed at the endpoint, CLD_CYP2C19_24hr, in the positive analysis fitting direction relative to DMSO as the negative control and baseline of activity. Using a type of inducible reporter, gain-of-signal activity can be used to understand changes in the reporter gene as they relate to the gene CYP2C19. Furthermore, this assay endpoint can be referred to as a primary readout. To generalize the intended target to other relatable targets, this assay endpoint is annotated to the cyp intended target family, where subfamily is xenobiotic metabolism.
Human hepatocyte cultures were treated daily for two consecutive days with fresh dosing solutions containing appropriate concentrations of the 320 ToxCast chemicals (chemical identities were blinded to CellzDirect and other ToxCast collaborators), vehicle control (0.2% DMSO), and positive control inducers as summarized in Table 1. Due to the large number of treatment groups and chemicals examined, the ToxCast chemicals were divided into two groups (spanning two independent cultures of hepatocytes from separate donor preparations (Hu778: ToxCast plates 1 and 2; Hu776: ToxCast plates 3 and 4). Each preparation of human hepatocyte cultures was treated with respective vehicle control, medium only control, set of six positive controls/reference chemicals for the five hepatic receptor pathways, and a subset of eight of the ToxCast chemicals (indoxacarb, pyrithiobac-sodium, norflurazon, cyhalofop-butyl, methomyl, thiram, acetochlor, and propiconazole). These replicate data, coupled with internal replicates designed within the blinded ToxCast chemical library, provided additional data to evaluate interindividual differences between hepatocyte preparations and their potential impact on chemical profiles.Cell morphology and integrity were evaluated using phase-contrast microscopy as an indicator of hepatocyte cell health (Tyson & Green, 1987). Cultures for each treatment group (i.e., media, vehicle [0.2% DMSO], positive control inducers [multiple concentrations], and the ToxCast chemicals [multiple concentrations]) were observed and cell morphology was assessed relative to vehicle control cultures at each harvest time point (0, 6, 24, or 48 h). […] Images were evaluated at the conclusion of the study to assess changes in cell integrity and account for the effects of chemical exposure on uncharacteristic changes in concentration-dependent gene expression profiles. The results from these determinations of apparent cytotoxicity were annotated (yes/no) alongside the corresponding qNPA data for reference.At the conclusion of each treatment period, hepatocyte cultures (96-well) were washed with 1 volume of HBSS, lysed by addition of 25 ul ArrayPlate lysis buffer (HTG, Tucson, AZ), and 70 ul/well of Denaturation Oil, denatured by incubation at 95C for 10 min, and frozen at approximately -70C until analysis by nuclease protection assay (qNPA) (Roberts et al., 2007). For qNPA analysis, cell lysates were thawed at 50C for approximately 30 min, qNPA probes were added, and samples were incubated at 95C for 10 min to begin the detection process by denaturing the target RNA, dissociating the duplexes and secondary structure hybridization. At the conclusion of the hybridization period, S1 nuclease reagent was added to each sample to digest all nonprotected nucleotides at 50C for 60-90 min. […]
Regarding `C#CCOC(=O)[C@@H](C)Oc1ccc(Oc2ncc(Cl)cc2F)cc1`, the outcome was inactive. As for `Oc1ccc(C(c2ccc(O)cc2)C(Cl)(Cl)Cl)cc1`, the result was inactive.

Regarding `CSC(=O)c1cccc2nnsc12`, the result was inactive. Consider `Cc1nn(C)c(Oc2ccccc2)c1C=NOCc1ccc(C(=O)OC(C)(C)C)cc1`, for which the call was inactive.

For `COc1c(Cl)ccc(Cl)c1C(=O)O`, the call was inactive. Next, `CCCOC(=O)c1ccc(C(=O)OCCC)nc1`: “inactive”; `CCOC(=O)NCCOc1ccc(Oc2ccccc2)cc1`: “inactive”. Consider `COC(=O)c1ccccc1S(=O)(=O)NC(=O)Nc1nc(OC(F)F)cc(OC(F)F)n1`, for which the compound was classed as inactive. In the case of `COC(=O)c1ccc(CNS(C)(=O)=O)cc1S(=O)(=O)NC(=O)Nc1nc(OC)cc(OC)n1`, the compound was called inactive. With `CC1(C)C(C=C(Cl)Cl)C1C(=O)OCc1cccc(Oc2ccccc2)c1` (centres undefined), the compound was called inactive.

As to `CCOC(=O)C(C)Oc1ccc(Oc2nc3ccc(Cl)cc3o2)cc1` (centres undefined), the compound was classed as inactive. Then `CC(C)(c1ccc(O)cc1)c1ccc(O)cc1`, with “inactive”. Then `CCC(C)OC(=O)N1CCCCC1CCO` (centres undefined), with “inactive”; and `CCN(CC)C(=O)c1cccc(C)c1`, with “inactive”; and `S=C(S)NCCNC(=S)S.[Mn+2].[S-]C([S-])=NCCN=C([S-])[S-].[Zn+2]`, with “inactive”.

Turning to `c1ccc(Nc2ccccc2)cc1`, the compound was classed as inactive. Turning to `COC(=O)c1ccccc1C(=O)O`, the call was inactive. Regarding `CCCN(CCC)C(=O)SCC`, the call was inactive. On to `COc1nc(C)nc(NC(=O)NS(=O)(=O)c2ccccc2OCCCl)n1`, for which the compound was classed as inactive. For the compound `CCSC(=O)N(CC(C)C)CC(C)C`, the result was inactive. As to `COC(=O)CSc1cc(N=c2sc(=O)n3n2CCCC3)c(F)cc1Cl`, the compound was classed as inactive. As for `CCOC(=O)COc1cc(-n2ncc(C(F)(F)F)c(C)c2=O)c(F)cc1Cl`, the call was inactive.

As to `COC(=O)c1ccc(I)cc1S(=O)(=O)NC(=O)Nc1nc(C)nc(OC)n1`, the result was inactive. In the case of `CCCCOC(=O)C(C)Oc1ccc(Oc2ccc(C(F)(F)F)cn2)cc1` (centres undefined), the call was inactive.
